According to PMC4336329 (PLoS ONE, 2015):
Hit rate of the full screen: of about 310,000 compounds, about 14,000 (4.5%) showed an effect of 50% or more. Effects have a minus sign here. Shown is part of a subset that was picked to be rich in strong results.

target: human ether-à-go-go-related gene (hERG) potassium channel (human, UniProt Q12809); experiment: primary screen, population patch clamp on CHO cells stably expressing hERG; higher = less effect of the substance
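Note: peak tail current of the secondary pulse compared with the same well before compound.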

Sequence of human ether-à-go-go-related gene (hERG) potassium channel (Q12809 whole entry, looked up): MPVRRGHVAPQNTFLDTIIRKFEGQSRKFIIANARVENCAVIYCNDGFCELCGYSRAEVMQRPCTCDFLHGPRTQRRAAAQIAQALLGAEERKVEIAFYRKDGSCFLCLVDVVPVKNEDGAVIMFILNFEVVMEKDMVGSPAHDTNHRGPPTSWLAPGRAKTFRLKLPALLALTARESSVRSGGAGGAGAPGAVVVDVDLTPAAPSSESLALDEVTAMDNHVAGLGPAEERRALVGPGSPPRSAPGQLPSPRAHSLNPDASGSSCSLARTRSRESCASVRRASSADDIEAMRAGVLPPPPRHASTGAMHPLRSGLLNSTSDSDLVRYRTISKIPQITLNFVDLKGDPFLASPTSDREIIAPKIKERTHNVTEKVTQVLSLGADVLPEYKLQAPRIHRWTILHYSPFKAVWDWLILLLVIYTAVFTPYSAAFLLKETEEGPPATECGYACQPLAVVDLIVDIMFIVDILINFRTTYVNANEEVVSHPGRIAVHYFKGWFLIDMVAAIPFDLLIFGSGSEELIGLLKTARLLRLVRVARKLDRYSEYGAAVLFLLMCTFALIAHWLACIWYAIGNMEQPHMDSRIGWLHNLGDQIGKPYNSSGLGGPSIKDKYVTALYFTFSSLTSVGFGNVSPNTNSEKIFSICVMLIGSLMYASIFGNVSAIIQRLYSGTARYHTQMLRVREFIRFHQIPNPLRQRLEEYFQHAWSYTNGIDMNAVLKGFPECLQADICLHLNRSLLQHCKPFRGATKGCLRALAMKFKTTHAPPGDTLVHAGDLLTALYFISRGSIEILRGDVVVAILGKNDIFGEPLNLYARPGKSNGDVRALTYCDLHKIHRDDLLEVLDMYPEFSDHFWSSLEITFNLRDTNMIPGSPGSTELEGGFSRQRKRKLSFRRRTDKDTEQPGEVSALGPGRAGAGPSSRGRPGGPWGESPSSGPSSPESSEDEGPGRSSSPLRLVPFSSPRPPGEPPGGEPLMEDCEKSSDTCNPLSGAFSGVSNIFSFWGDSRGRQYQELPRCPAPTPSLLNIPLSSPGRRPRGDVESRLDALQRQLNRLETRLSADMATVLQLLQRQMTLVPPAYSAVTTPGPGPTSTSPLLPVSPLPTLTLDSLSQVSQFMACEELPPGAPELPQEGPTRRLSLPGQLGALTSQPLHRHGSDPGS

| SMILES | hERG current change (%, negative = inhibition) at 10uM |
| --- | --- |
| CCN(CC)CCNc1nc(-c2ccco2)c2c(c1C#N)CC(C)(C)OC2 | -62.6% |
| CN1CCN(CCCNC(=O)c2cc3c(-c4ccc(Cl)cc4)nn(C)c3s2)CC1 | -40.1% |
| COc1ccc(CSCCc2n[nH]c(=S)n2-c2ccccc2)cc1C | 0.99% |
| CCOC(=O)Nc1ccc2c(c1)nc(CN1CCCCC1)n2C | -7.84% |
| COc1cc(C(CCN2CCCCC2)c2c(OC)cc(OC)c3c(C)cc(=O)oc23)cc(OC)c1OC (stereo not shown) | -99.6% |
| CC(=O)Nc1cccc(NC(=O)c2cccc(OCc3ccccc3)c2)c1 | 10.6% |
| CCc1nn(CCCC(=O)NCc2ccc(C)cc2)c(=O)c2cc3occc3n12 | -8.1% |
| COC(=O)Cn1c(=NC(=O)c2ccc(Cl)s2)sc2cc(F)ccc21 | 20% |
| CC(C)c1ccc(NC(=O)c2cccc(NC3=NC4CS(=O)(=O)CC4S3)c2)cc1 (stereo not shown) | -11.1% |
| COC(=O)c1ccc(COC(=O)C(CCSC)NC(=O)COc2ccccc2)cc1 (stereo not shown) | -9.2% |
| COc1ccc(-n2ncc(C(=O)N3CCN(c4ccc(F)cc4)CC3)c2C)cc1 | -22.6% |
| CC(=O)N1CCc2cc(Br)cc(S(=O)(=O)NCc3ccccn3)c21 | 7.02% |
| COc1ccc(Nc2nc3[nH]c(=O)cc(O)c3s2)cc1 | 14.2% |
| O=C(c1ccco1)N1CCN(C(=O)C2CCCN(S(=O)(=O)Cc3ccccc3)C2)CC1 (stereo not shown) | -35.4% |
| Cc1cccc(CS(=O)(=O)Cc2ccc(C(=O)NCCCN3CCOCC3)o2)c1 | -12.6% |
| CC(=O)OCC1OC(OCc2cn(C[C@H]3CC[C@@H]([C@@H]4CC[C@H](Cn5cc(COC6OC(COC(C)=O)C(OC(C)=O)C(OC(C)=O)C6OC(C)=O)nn5)O4)O3)nn2)C(OC(C)=O)C(OC(C)=O)C1OC(C)=O (stereo partly shown) | 0.857% |
| Cc1ccc(NC2CCCN(C(=O)c3cnc4ccccn4c3=O)C2)cc1C (stereo not shown) | -3.33% |
| Cc1cc(Nc2c(C)cccc2C)n2nc(C)nc2n1 | 3.66% |
| COc1cc(O)c(C(CCN2CCOCC2)c2cc(OC)c(OC)c(OC)c2)c(OC)c1 (stereo not shown) | 8.02% |
| CC(=O)c1cccc(NC(=O)CCS(=O)(=O)c2cc3c(cc2C)NC(=O)CO3)c1 | 1.62% |
| CN(CC(=O)Nc1cccc2ccccc12)C(=O)/C=C/c1cccs1 | -10.7% |
| Cc1ccc(C(O)(c2ccc(C)c(C)c2)C2CN3CCC2CC3)cc1C.Cl (stereo not shown) | -67.6% |
| Cc1ccc2[nH]cc(CCCN3C(=O)c4ccccc4C3=O)c2c1 | -51.4% |
| CCOC(=O)C1=c2/c(=C/c3ccncc3)c(N)c(C(=O)OC)n2C(=O)C(c2ccncc2)S1 (stereo not shown) | 1.36% |
| COc1ccc(NC(=O)CCOc2ccccc2)c(OC)c1 | 1.87% |

| SMILES | hERG current change (%, negative = inhibition) at 10uM |
| --- | --- |
| O=S(=O)(NCC(c1ccco1)N1CCN(c2ccccc2)CC1)c1ccc(F)cc1 (stereo not shown) | 0.0547% |
| O=C(c1cccc([N+](=O)[O-])c1)N1CCN(S(=O)(=O)N2CCCCC2)CC1 | -15.2% |
| O=C(NCc1cccs1)c1cc(-c2cccc(Cl)c2)on1 | -16.1% |
| CN(C)CCN(Cc1ccco1)C(=O)c1oc2ccccc2c1NC(=O)COc1ccccc1 | -88.7% |
| CCc1ccc(C(=O)NNC(=O)CCN2CCN(Cc3ccccc3)CC2)cc1 | -19.8% |
| CCOc1ccc2[nH]c3c(N4CCN(c5ccccn5)CC4)ncnc3c2c1 | -59.4% |
| CC(=O)Nc1ccc(S(=O)(=O)N2CCN(c3nc4ccccc4n3CC(C)C)CC2)cc1 | -30.9% |
| COP(=O)(OC)C(Nc1ccc([N+](=O)[O-])cc1)c1ccccc1 (stereo not shown) | -36.1% |
| O=c1nc(-c2ccccc2)c2ccccc2[nH]1 | -1.29% |
| CCCCC(=O)OCC(=O)Nc1ccc(OC(F)F)cc1 | -21.2% |
| Cc1ccc(N(CC2=NCCN2)c2cccc(O)c2)cc1.Cl | -58.3% |
| COc1ccc(S(=O)(=O)NCCOc2ccccc2)cc1F | 8.52% |
| COC(=O)c1sccc1NC(=O)CN1CCN(c2ccc(F)cc2)CC1 | 6.89% |
| COc1ccc(-c2nc(C(=O)NCC3CCCO3)cc3c2[nH]c2ccccc23)cc1 (stereo not shown) | -2.81% |
| Cc1nc2ccc(NC(=O)Cc3cccs3)cc2s1 | 11% |
| Cc1ccc(NC(=O)C2Oc3ccccc3OC2C)cc1 (stereo not shown) | 8.68% |
| COC(=O)[C@H](Cc1ccccc1)NC(=O)N1CCN(Cc2ccccc2)CC1 | -58.6% |
| CCOC(=O)c1c(C)[nH]c(C(=O)N2CCCC(C(=O)c3cccc(OC)c3)C2)c1C (stereo not shown) | -8.55% |
| CCC[N+](CC#Cc1ccccc1)(CCC)CC(=O)OCC | -1.25% |
| COc1ccc2c(C(=O)CN(C)C3CCCCC3)c[nH]c2c1 | 9.09% |
| CCCCOC(=O)C1=C(C)NC(=O)NC1c1ccccc1 (stereo not shown) | 6.12% |
| COc1ccc2nc(NC(=O)C(NS(=O)(=O)c3cccs3)C(C)C)sc2c1 (stereo not shown) | 8.73% |
| COc1ccc(CCN(C)C2CCCN(C(=O)c3ccnn3C)C2)cc1OC (stereo not shown) | -21.1% |
| O=C(Nc1nc2ccccc2[nH]1)C1CCN(S(=O)(=O)c2cccs2)CC1 | -0.923% |
